Test results from PubChem BioAssay AID652104 (National Center for Advancing Translational Sciences (NCATS), 2013).
The whole screen tested about 410,000 compounds, of which about 7,200 (1.8%) were called active. Inconclusive results (about 7%) are left out. The call rests on the fitted dose curve; in most records, active means well fitted activation curve with a large enough effect; inconclusive means small, poorly fitted or top-dose-only effect, or another doubt; inactive means no such curve, though single readings can be large or run the other way. The sample as a whole holds a higher share of actives than the screen did.

Experiment: qHTS of TDP-43 Inhibitors; further: nearly all actives have a fitted effect of over 50% in size; on growth rescue (activation): % of control where 0% means no effect
Settings: TDP-43 expressing yeast growth rescue, BacTiter-Glo, 24 h; series mostly up to 46.1 µM; growth rescue (activation): at the top concentration
Outline: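 In this qHTS, compounds that restore growth of yeast expressing TDP-43 appear as activators. Cells (OD600=0.02, galactose medium, raffinose-pregrown) are incubated with compound 24 hr at 30 deg C and growth is quantified by BacTiter-Glo.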
Potency means the concentration at half of the fitted maximal effect.

Growth rescue (activation), inactive:
FC(F)(F)c1cc(Nc2nc3ccccc3c3nncn23)ccc1Cl 0%
COc1cc(C(=O)Nc2ccc(OCc3cc(=O)n4ccc(C)cc4n3)cc2)cc(OC)c1OC 0.643%
COc1cccc(CNC(=O)c2ccc3c(c2)N(Cc2ccc(C(F)(F)F)cc2)C(=O)c2ccccc2S3)c1OC 8.14%
COC(C[C@@H]1O[C@@H]1C(=O)[C@H](C)OCc1ccccc1)OC 13%
COc1ccc(N)c(C)c1 28%
Oc1ccc(-c2[nH]ncc2-c2nc3ccccc3s2)c(O)c1 18.5%
CCc1ccc(C2C(C(=O)Nc3ccccc3)=C(C)Nc3c(C(=O)Nc4ccc(C)cc4)cnn32)cc1 (configuration not stated) 8.86%
CCOc1ccc(NC(=O)Cn2c(C)ccc(C#N)c2=O)cc1 -1.23%
Cc1ccc(CCNC(=O)c2ccc(CS(=O)(=O)Cc3cccc(C)c3)o2)cc1 12.7%
O=C(COC(=O)c1cccc(Cl)c1Cl)NC1CCCCCC1 5.99%
CCN1CCc2nc3sc(C(=O)Nc4ccccc4OC(F)(F)F)c(N)c3cc2C1 7.69%
CCOC(=O)c1c(C)[nH]c(CCC(=O)NCCCN2CCN(c3cccc(Cl)c3)CC2)c1C 13.5%
COc1cccc(NC(=O)C(=O)NCC(c2ccc3c(c2)OCO3)N2CCN(C)CC2)c1 (configuration not stated) 2.35%
CCCc1nc2c3ccccc3ccn2c1Cc1ccccc1C(F)(F)F -67.8%
COc1ccc(-c2ccc(CN3C(C(C)C)C(=O)N(Cc4cn(CC5CCCCC5)nn4)CCS3(=O)=O)cc2)cn1 (configuration not stated) 18.7%
COC(=O)c1cc(NC(=O)c2sc3ccccc3c2Cl)cc(C(=O)OC)c1 11.6%
COc1ccc(N2CCN(C(=O)C3CCCN(C(=O)c4cc5sccc5n4C)C3)CC2)cc1 (configuration not stated) 9.85%
CCN(c1ncnc2c1cnn2-c1ccc(C)cc1)C1CCCCC1 22%
COc1ccc2oc(C(=O)NCC(Cc3ccccc3)N(C)C)c(C)c2c1 (configuration not stated) -16.2%
Cc1ccc(Nc2ccc3cc(S(=O)(=O)N4CCCCC4)ccc3n2)cc1F 21.6%
CS(=O)(=O)c1ccc(-c2nnc(NC(=O)c3ccc4c(c3)OCCO4)o2)cc1 0%
O=C(Oc1ccc(F)cc1)N1CCOCC1 -18.8%
Cc1ccc(-c2nn3c(=O)cc(CN4CCN(C(=O)Nc5cccc(C(F)(F)F)c5)CC4)nc3s2)cc1 21.4%
CCOC(=O)Cc1csc(SCc2cc(=O)oc3cc(O)ccc23)n1 11%
COc1cc(OC)c(OC)cc1CN1CCN(C(=O)c2cccc3ccccc23)CC1 -19.7%
CCn1c(SCC(=O)Nc2ccc3c(c2)OCCO3)nc2c(c1=O)SC(C)C2 (configuration not stated) -11.8%
COc1cc(OC)cc(C(=O)Nc2cc3nn(-c4ccccc4)nc3cc2Cl)c1 2.89%
CC(C)Cn1c(C2CC(=O)N(c3ccccc3Cl)C2)nc2ccccc21 (configuration not stated) 25.5%
CC1Cc2ccccc2N1C(=O)Cn1cnc2ccccc2c1=O (configuration not stated) -3.07%
COc1cccc(-c2nnc3n(CCc4ccccc4)c(=O)c4ccccc4n23)c1O 8.42%
O=c1cc(-c2ccccc2)n2c(SCc3ccccc3)nnc2[nH]1 19%
CC(C)(C)C(=O)c1c(N)[nH]c(C(=O)c2ccccc2)c1-c1ccc(F)cc1 22.8%
CC1CCC(N2CC(=O)N(CCC3=CCCCC3)C(c3ccc(F)cc3)C2=O)CC1 (configuration not stated) -22.5%
CC(=O)C1=C(C)NC(=O)NC1c1ccc2c(c1)OCO2 (configuration not stated) -15%
CCCS(=O)(=O)c1c(Nc2ccccc2C)sc(C(=O)c2ccccc2)c1N 28.5%
O=C(Nc1ccc2c(c1)OCO2)c1sc2cc(Cl)ccc2c1Cl 11.5%
COc1ccc(NC(=O)CCCN2C(=O)CCn3nc(-c4cn(C)c5ccccc45)cc32)cc1OC 14.9%
COc1cccc(N2CCN(S(=O)(=O)c3ccc4c(c3)CCCN4C(C)=O)CC2)c1 14.5%
Cc1nnc(NC(=O)CSc2nc3c([nH]c4ccccc43)c(=O)n2-c2cccc(Cl)c2)s1 27.2%
COc1ccccc1CN1CCC(CNC(=O)c2cnn(-c3ccccc3Cl)c2C2CCN(C(=O)OC(C)(C)C)CC2)CC1 23.3%
COc1cccc(C(c2c(O)cc(C)n(Cc3ccco3)c2=O)N2CCN(c3ccccc3)CC2)c1 (configuration not stated) 16.2%
Cc1cccc(NC(=O)Cn2cc(S(=O)(=O)Cc3ccccc3Cl)c3ccccc32)c1 14.7%
COC(=O)C1=CN(c2ccc(F)c(F)c2)C=C(C(=O)OC)C1c1ccc([N+](=O)[O-])cc1 4.3%
Cc1ccc(-c2nnc3c4ccccc4c(C)nn23)cc1NC(=O)c1cccc(Br)c1 6.34%
CCOc1cccc2c1N[C@@H](c1ccc(C(=O)O)cc1)[C@H]1CC=C[C@@H]21 28%
COc1ccc(CN2CCCC(CNC(=O)c3ccc(F)cc3)C2)cc1OC (configuration not stated) -11.7% [at 0.397 µM]
O=C1Nc2ccc([N+](=O)[O-])cc2C1=Nc1cccc(CO)c1 -7.38%
COc1cccc(NC(=O)C2CCN(c3cc(C)nc4c(-c5ccc(Cl)cc5)c(C)nn34)CC2)c1 1.98%
COc1cccc(CC(=O)N2CCCC(CCC(=O)N3CCN(c4ccccn4)CC3)C2)c1 (configuration not stated) 10.6% [at 9.22 µM]
Cc1ccc(-n2cnc3cc(C(=O)NCCC4=CCCCC4)ccc32)cc1Cl 7.7%

Potency, active:
COc1ccc(-c2csc(-c3cccs3)n2)cc1OC 11.2 µM
O=C1C=C(c2ccnc3cc(Cl)ccc23)C[C@@H](c2ccc3c(c2)OCO3)C1 22.4 µM
Cc1ccc(S(=O)(=O)N2CCN(C(=O)Cc3sc(C)nc3-c3ccc(F)cc3)CC2)c(C)c1 35.5 µM
C=CCOc1ccc(/C=C2/C(=O)ON=C2C)cc1OCC 12.6 µM
Cc1ccc(COc2ccc(C(=O)NN)cc2)cc1 15.8 µM
CCC(=O)N1CCc2cc(CNS(=O)(=O)c3ccc(Br)s3)ccc21 11.2 µM
O=c1cc(Cn2nnc(-c3ccc(Cl)cc3)n2)nc2sccn12 11.2 µM
O=[N+]([O-])c1ccc(CN2CC(N3CCC(c4ccccc4)CC3)CS2(=O)=O)cc1 (configuration not stated) 25.1 µM
CC(=O)Oc1ccc(-c2nc3c(C)cccc3c(=O)o2)cc1 12.6 µM
CCc1ccc(Nc2n[n+](-c3ccccc3)c(-c3cccc(Cl)c3Cl)s2)cc1 35.5 µM
O=C(CNC(=O)OCc1ccccc1)Oc1cc2oc(=O)cc(-c3ccccc3)c2cc1Cl 7.08 µM

Potency, inactive:
O=C(O)c1ccc(NS(=O)(=O)c2cccc3nsnc23)cc1
